{"source": "PubChem BioAssay", "note": "Where “and” joins values, the source holds several entries; their conditions need not be identical. Equal values may be shown once.", "data": [{"molecular_target": "Carbonic anhydrase 2 (Homo sapiens) (UniProt P00918)", "test": "compounds binding carbonic anhydrase 2 – biochemical, small-molecule microarray, Alexa647-labelled CAII, profiling panel (AID 1122)", "conditions": "CAII-A647 binding fluorescence, higher = more signal", "values": [{"smiles": "CC(C)=NOC[C@@H](O)COCc1ccco1", "composite z-score": -0.637}, {"smiles": "COC(=O)C1=C(C)N(Cc2ccccc2)C2=C(C(C)=O)C[C@@](O)(C(=O)OC)C(=O)N2[C@@H]1c1ccccc1", "composite z-score": "0.84 and 0.766"}, {"smiles": "COC(=O)[C@@]1(Cc2ccc(OC)cc2)[C@H]2c3cc(C(=O)N(C)C)n(Cc4ccc(O)c(OC)c4)c3C[C@H]2CN1C(=O)c1ccccc1", "composite z-score": "0.893 and 0.406"}, {"smiles": "C=CC[C@H](O)c1ccc(OCCO)cc1", "composite z-score": "0.725 and 0.843"}, {"smiles": "CC(C)=NO[C@@H](C)c1cc(-c2c(C)cc(C)cc2C)no1", "composite z-score": -0.223}, {"smiles": "C[N+](C)(C)CCCCNC(=O)[C@H]1C[C@H]2C(=O)N[C@@H](CCCC[N+](C)(C)C)C(=O)N2[C@H]1c1ccc(O)cc1", "composite z-score": "0.257 and 0.0659"}, {"smiles": "C[C@@]1([C@@H](NC(=O)Cc2ccccc2)c2ccc(-c3ccccc3)cc2)C[C@H]1C1CCCCC1", "composite z-score": "0.426 and 0.62 and 0.464"}, {"smiles": "CCN1C(=O)[C@H]2[C@H]3[C@H](O)[C@H](O)CC(=NOC)[C@@H]3CC[C@H]2C1=O", "composite z-score": -0.317}, {"smiles": "O=C1NC(=O)C2C1C=CC(C(O)c1ccc([N+](=O)[O-])cc1)N2Nc1ccc(Cl)cc1Cl", "note": "(centres undefined)", "composite z-score": "0.483 and 0.751"}, {"smiles": "C=C[C@H](C)[C@@H](O)c1ccc(OCCO)cc1", "composite z-score": "0.743 and 0.6"}, {"smiles": "CC(C)CON=C1C[C@@H](O)[C@@H](O)[C@@H]2[C@@H]3C(=O)N(c4cccc(Oc5ccccc5)c4)C(=O)[C@@H]3CC[C@H]12", "composite z-score": 0.315}, {"smiles": "CO[C@H]1COC(=O)CC=C[C@@H](C)COC(=O)[C@H](CCSC)NC(=O)CC=C[C@@H]1C", "composite z-score": "-0.407 and -0.489"}, {"smiles": "C=C[C@@H](OC)[C@H](O)c1ccc(OCCO)cc1", "composite z-score": "0.831 and 0.847"}, {"smiles": "CCOC(=O)c1ccc(NC(=O)O[C@H]2[C@H](OC(=O)Nc3ccccc3)[C@@H](OC(=O)Nc3ccccc3)[C@@H](OC)O[C@@H]2CO)cc1", "composite z-score": "0.527 and 0.688"}]}]}
